The full data set covers some 7,900 targets. This sample favours those with a hit. About 0.6% of all pairs of compound and target were hits.
These targets were tested with C[C@@H](Oc1cc(-c2cnn(C3CCNCC3)c2)cnc1N)c1c(Cl)ccc(F)c1Cl [crizotinib] (assay: log2 fold change, soluble protein after heating vs DMSO (PISA); higher = thermal stabilisation; K562 cells, 10 uM, 30 min; active = over 0.2 and 3.5 SD of the protein, either way, in both replicates (recomputed)).
Procedure, shortened: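 Aliquots of K562 cells (2×10^6 cells/mL) treated with 10 μM compound for 30 min were heated for 3 min over 48°C-58°C. After pooling and extraction in PBS with 0.5% NP-40 at 4°C, soluble protein from a 21,000xg, 90 min spin was quantified by TMTpro 16plex LC-MS/MS with channel sums equalised. Thermal stability is expressed against control samples, from duplicates, as a log2 fold change.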

Sequence of UniProt O00232 (O00232 whole entry, looked up): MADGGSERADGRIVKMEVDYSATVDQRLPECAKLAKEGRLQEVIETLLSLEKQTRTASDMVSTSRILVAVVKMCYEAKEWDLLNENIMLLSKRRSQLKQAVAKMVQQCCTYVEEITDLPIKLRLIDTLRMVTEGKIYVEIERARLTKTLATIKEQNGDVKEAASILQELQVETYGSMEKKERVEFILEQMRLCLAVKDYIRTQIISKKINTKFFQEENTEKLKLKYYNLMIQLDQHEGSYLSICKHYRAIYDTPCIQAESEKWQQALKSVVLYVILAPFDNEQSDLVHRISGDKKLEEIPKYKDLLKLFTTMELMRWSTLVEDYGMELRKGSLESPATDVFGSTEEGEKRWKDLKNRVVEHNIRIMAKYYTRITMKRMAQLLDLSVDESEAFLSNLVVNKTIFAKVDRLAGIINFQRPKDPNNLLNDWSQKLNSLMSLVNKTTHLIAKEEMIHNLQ
Sequence of UniProt Q15172 (Q15172 whole entry, looked up): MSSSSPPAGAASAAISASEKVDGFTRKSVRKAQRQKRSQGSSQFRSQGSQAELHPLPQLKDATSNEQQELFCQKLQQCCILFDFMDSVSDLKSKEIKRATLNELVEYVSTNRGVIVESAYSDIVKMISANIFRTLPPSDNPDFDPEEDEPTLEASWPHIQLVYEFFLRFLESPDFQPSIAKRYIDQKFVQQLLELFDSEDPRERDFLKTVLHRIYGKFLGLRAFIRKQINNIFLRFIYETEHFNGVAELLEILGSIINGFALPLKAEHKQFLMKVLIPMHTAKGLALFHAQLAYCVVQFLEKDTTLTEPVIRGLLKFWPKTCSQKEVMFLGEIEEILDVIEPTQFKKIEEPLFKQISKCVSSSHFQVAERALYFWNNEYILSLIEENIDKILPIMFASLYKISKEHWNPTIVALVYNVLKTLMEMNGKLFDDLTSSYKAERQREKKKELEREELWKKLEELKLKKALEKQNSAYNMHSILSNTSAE
Sequence of UniProt Q96HA1 (Q96HA1 whole entry, looked up): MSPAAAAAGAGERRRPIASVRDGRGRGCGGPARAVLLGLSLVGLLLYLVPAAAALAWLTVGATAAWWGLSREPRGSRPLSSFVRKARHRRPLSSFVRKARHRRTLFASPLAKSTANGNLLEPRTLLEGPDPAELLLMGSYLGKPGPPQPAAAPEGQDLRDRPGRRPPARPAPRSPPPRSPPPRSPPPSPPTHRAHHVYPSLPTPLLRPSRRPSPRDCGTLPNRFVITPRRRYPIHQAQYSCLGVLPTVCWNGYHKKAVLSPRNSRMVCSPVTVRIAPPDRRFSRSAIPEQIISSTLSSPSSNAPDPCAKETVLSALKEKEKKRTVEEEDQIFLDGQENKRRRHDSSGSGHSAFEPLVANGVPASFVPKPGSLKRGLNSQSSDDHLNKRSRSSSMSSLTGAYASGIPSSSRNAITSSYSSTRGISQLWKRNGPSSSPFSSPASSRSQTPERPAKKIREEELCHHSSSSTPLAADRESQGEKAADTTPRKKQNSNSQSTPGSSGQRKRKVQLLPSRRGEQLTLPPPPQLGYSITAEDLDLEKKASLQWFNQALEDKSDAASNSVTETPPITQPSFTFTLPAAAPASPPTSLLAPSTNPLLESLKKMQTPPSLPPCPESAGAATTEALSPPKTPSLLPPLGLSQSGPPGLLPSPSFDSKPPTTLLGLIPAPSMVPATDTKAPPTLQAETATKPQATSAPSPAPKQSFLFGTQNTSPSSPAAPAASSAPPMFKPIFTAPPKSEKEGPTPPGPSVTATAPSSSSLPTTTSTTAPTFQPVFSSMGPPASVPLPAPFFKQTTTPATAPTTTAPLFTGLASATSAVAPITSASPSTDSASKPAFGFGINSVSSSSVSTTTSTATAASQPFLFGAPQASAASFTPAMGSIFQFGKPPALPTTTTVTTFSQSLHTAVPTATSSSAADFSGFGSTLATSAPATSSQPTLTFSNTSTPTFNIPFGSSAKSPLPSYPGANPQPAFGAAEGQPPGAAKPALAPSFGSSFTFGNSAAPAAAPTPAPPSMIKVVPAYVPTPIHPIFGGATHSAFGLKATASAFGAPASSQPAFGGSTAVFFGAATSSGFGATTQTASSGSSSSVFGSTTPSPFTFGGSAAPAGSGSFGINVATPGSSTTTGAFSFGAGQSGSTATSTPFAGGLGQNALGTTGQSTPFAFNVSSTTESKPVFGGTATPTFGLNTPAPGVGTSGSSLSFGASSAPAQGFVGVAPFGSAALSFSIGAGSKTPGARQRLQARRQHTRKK
Sequence of UniProt Q96KB5 (Q96KB5 whole entry, looked up): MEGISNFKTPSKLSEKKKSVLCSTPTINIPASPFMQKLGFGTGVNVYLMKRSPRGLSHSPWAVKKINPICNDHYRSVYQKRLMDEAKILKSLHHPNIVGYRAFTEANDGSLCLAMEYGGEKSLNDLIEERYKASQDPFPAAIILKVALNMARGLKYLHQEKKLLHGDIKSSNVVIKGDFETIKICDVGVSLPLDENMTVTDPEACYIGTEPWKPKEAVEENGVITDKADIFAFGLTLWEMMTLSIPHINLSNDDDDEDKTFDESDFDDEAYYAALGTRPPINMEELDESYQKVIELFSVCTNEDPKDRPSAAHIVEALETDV
Sequence of UniProt Q86W56 (Q86W56 whole entry, looked up): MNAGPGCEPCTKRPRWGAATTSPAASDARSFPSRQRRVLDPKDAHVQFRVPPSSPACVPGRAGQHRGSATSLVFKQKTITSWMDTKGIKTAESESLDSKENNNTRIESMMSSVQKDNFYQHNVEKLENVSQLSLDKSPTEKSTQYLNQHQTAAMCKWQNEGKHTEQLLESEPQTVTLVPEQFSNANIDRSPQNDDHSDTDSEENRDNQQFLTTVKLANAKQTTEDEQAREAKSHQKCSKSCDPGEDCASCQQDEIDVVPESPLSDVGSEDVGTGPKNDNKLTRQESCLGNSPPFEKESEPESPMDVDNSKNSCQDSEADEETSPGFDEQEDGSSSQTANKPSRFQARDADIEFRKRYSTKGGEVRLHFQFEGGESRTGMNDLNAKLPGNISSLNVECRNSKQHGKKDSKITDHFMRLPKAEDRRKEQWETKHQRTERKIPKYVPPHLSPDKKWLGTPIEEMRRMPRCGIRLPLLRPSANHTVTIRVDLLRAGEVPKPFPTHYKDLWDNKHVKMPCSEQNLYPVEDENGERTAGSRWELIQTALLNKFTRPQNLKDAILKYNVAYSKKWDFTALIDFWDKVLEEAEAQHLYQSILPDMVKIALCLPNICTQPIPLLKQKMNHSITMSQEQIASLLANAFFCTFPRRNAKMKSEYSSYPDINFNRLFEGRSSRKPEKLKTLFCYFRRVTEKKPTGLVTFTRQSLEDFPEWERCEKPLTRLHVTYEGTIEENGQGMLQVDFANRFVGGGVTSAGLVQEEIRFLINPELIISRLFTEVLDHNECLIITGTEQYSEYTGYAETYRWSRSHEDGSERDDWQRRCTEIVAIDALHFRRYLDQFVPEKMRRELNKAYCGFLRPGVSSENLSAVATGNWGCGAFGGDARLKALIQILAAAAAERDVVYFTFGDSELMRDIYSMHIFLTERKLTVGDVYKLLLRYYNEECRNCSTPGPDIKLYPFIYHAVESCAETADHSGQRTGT
Sequence of UniProt P28340 (P28340 whole entry, looked up): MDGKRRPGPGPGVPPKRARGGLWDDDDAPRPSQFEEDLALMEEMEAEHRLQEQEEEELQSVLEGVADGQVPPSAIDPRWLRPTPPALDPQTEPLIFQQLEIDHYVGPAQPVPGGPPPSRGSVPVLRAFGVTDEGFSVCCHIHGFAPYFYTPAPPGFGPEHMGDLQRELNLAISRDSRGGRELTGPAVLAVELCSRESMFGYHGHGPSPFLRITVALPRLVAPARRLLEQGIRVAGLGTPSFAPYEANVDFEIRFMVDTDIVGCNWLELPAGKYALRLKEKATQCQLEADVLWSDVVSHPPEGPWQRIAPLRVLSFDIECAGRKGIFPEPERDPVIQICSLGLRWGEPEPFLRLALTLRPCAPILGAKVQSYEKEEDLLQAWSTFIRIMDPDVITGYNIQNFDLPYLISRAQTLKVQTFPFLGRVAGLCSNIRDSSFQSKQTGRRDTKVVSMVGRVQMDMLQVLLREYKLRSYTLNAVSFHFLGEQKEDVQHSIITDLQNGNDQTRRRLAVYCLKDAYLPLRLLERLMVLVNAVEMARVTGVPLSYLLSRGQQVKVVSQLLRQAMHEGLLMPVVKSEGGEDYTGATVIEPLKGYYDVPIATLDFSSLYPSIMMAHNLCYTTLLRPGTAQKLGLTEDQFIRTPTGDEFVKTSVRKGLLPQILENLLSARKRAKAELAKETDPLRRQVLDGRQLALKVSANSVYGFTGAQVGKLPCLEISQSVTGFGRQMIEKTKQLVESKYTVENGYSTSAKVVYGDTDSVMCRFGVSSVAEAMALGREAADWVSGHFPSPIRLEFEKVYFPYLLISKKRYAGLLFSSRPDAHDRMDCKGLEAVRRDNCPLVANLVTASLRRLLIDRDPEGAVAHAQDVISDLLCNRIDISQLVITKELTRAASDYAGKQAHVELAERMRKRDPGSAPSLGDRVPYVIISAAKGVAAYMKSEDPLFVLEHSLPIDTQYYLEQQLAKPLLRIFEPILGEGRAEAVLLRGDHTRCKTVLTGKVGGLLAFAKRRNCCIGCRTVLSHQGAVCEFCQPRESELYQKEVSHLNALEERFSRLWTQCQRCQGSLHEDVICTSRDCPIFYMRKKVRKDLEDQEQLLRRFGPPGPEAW
Sequence of UniProt P50336 (P50336 whole entry, looked up): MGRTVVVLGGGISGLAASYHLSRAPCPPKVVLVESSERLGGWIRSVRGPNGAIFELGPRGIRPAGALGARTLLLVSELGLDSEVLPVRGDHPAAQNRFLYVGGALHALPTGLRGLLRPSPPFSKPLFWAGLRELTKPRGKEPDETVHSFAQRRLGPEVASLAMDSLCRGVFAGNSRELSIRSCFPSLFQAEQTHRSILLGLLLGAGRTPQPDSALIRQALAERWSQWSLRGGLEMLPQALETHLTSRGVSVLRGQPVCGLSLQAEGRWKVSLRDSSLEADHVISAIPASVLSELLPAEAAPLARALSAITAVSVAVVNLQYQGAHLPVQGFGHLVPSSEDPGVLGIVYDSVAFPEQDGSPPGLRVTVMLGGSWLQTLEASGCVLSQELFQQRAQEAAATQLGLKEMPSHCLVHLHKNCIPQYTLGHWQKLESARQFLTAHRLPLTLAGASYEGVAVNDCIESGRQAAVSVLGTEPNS

log2 fold change, inactive:
PARN (UniProt O95453) -0.095
PEF1 (UniProt Q9UBV8) 0.094
POLD1 (UniProt P28340) -0.042
PARG (UniProt Q86W56) -0.147
PRMT7 (UniProt Q9NVM4) -0.142
PDLIM7 (UniProt Q9NR12) -0.075
POLD3 (UniProt Q15054) -0.055
POLR2A (UniProt P24928) 0.231
PLD3 (UniProt Q8IV08) -0.158
PPIL1 (UniProt Q9Y3C6) 0.038
PPP2R5A (UniProt Q15172) -0.154
PPOX (UniProt P50336) -0.197
PLBD2 (UniProt Q8NHP8) -0.07
PRKAR2B (UniProt P31323) -0.108
PJA2 (UniProt O43164) -0.042
PCBP1 (UniProt Q15365) 0
PGK2 (UniProt P07205) 0.029
PSMD6 (UniProt Q15008) -0.046
POLR2K (UniProt P53803) 0.18
PSMD9 (UniProt O00233) -0.069
PDSS2 (UniProt Q86YH6) 0.078
PYGL (UniProt P06737) 0.003
PYGB (UniProt P11216) -0.057
PDE12 (UniProt Q6L8Q7) 0.032
POLR1A (UniProt O95602) -0.017
PBK (UniProt Q96KB5) -0.046
PFAS (UniProt O15067) 0.124
PRKACA (UniProt P17612) -0.088
PSMD12 (UniProt O00232) 0.009
POGLUT1 (UniProt Q8NBL1) 0.059
PTDSS1 (UniProt P48651) -0.141
PRKAB2 (UniProt O43741) -0.245
PPM1G (UniProt O15355) -0.028
PARL (UniProt Q9H300) -0.036
PIP4K2C (UniProt Q8TBX8) -0.058
PRPF4B (UniProt Q13523) -0.006
POM121 (UniProt Q96HA1) -0.139
